Measured values reported in PubChem BioAssay (NCI).
The panel holds about 83,000 compounds, 20% with a hit somewhere; the sample as a whole holds those more often.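 48-hour exposure, single concentration, 96-well plates; percent growth endpoint where 0 means no net growth. Active: below 10.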 Unmarked numbers belong to inactive results. The source made the active and inactive calls.

Key:
Experiment in all cases: NCI-60 one-dose screen, 48 h (100 = growth as untreated, 0 = no growth, -100 = all killed)
Settings in all cases: 10 µM unless noted
[1] = test system: NCI-H23 lung
[2] = test system: NCI-H226 lung
[3] = test system: NCI-H322M lung
[4] = test system: HOP-62 NSCLC
[5] = test system: NCI-H460 lung
[6] = test system: HOP-92 NSCLC
[7] = test system: NCI-H522 lung
[8] = test system: A549/ATCC NSCLC
[9] = test system: 786-0 renal
[10] = test system: COLO 205 colon
[11] = test system: DU-145 prostate
[12] = test system: K-562 leukemia
[13] = test system: MALME-3M melanoma
[14] = test system: MDA-MB-231 breast
[15] = test system: RXF 393 renal
[16] = test system: SF-268 CNS
[17] = test system: SF-295 CNS
[18] = test system: SF-539 CNS
[19] = test system: UACC-257 melanoma
[20] = test system: M14 melanoma

Cc1ccc(/C=C2\SC(=S)N(CC(=O)NCCCN3CCOCC3)C2=O)cc1
growth [1]: 99.6% | growth [2]: 91% | growth [3]: 104% | growth [4]: 103% | growth [5]: 103% | growth [6]: 91.5% | growth [7]: 90.5% | growth [8]: 102% | growth [9]: 104% | growth [10]: 111% | growth [11]: 104% | growth [12]: 89.6% | growth [13]: 95.1% | growth [14]: 91.9% | growth [15]: 101% | growth [16]: 96.5% | growth [17]: 91.1% | growth [18]: 93.7% | growth [19]: 101% | growth [20]: 102%

C#CCOc1ccc2ncnc(NCc3cccc(NC(=O)CCl)c3)c2c1
growth [1]: 36.6% [8.25 µM] | growth [2]: 25.3% [8.25 µM] | growth [3]: 82.3% [8.25 µM] | growth [4]: 0.209% [8.25 µM] (active) | growth [5]: 28.2% [8.25 µM] | growth [6]: 54.4% [8.25 µM] | growth [7]: -62.8% [8.25 µM] (active) | growth [8]: 50.4% [8.25 µM] | growth [9]: 39.2% [8.25 µM] | growth [10]: 54% [8.25 µM] | growth [11]: 77.9% [8.25 µM] | growth [12]: 11.7% [8.25 µM] | growth [13]: 57.4% [8.25 µM] | growth [14]: 45.3% [8.25 µM] | growth [15]: 42.3% [8.25 µM] | growth [16]: 41.9% [8.25 µM] | growth [17]: 93.9% [8.25 µM] | growth [18]: 49.5% [8.25 µM] | growth [19]: 63.8% [8.25 µM] | growth [20]: 51.3% [8.25 µM]

CCCSc1ccc2nc(NC(=O)OC)[nH]c2c1
growth [1]: 24% | growth [2]: 23.2% | growth [3]: 60.1% | growth [4]: 35.2% | growth [5]: 6.79% (active) | growth [6]: 33.6% | growth [7]: -35.7% (active) | growth [8]: 16.5% | growth [9]: 31% | growth [10]: 5.29% (active) | growth [11]: 16.1% | growth [12]: 14.7% | growth [13]: 42% | growth [14]: 18.8% | growth [15]: -4.86% (active) | growth [16]: 44.8% | growth [17]: -2.45% (active) | growth [18]: 4.44% (active) | growth [19]: 59.3% | growth [20]: 0.47% (active)

CCCOc1ccc2nc(NC(=O)OC)[nH]c2c1
growth [1]: 21.9% | growth [2]: 8.05% (active) | growth [3]: 49.9% | growth [4]: 33.6% | growth [5]: 3.52% (active) | growth [6]: 37.9% | growth [7]: -32.7% (active) | growth [8]: 12.8% | growth [9]: 32.6% | growth [10]: 3.31% (active) | growth [11]: 0.47% (active) | growth [12]: 16.1% | growth [13]: 38% | growth [14]: -1.41% (active) | growth [15]: 18.2% | growth [16]: 26.2% | growth [17]: -5.89% (active) | growth [18]: 7.37% (active) | growth [19]: 47.3% | growth [20]: 2.83% (active)

CC(C)(O)c1cn(CCCCN2C(=O)C(=O)c3ccccc32)nn1
growth [1]: 95.8% | growth [2]: 94.8% | growth [3]: 108% | growth [4]: 94.8% | growth [5]: 102% | growth [6]: 102% | growth [7]: 87.4% | growth [8]: 99.7% | growth [9]: 98.3% | growth [10]: 112% | growth [11]: 113% | growth [12]: 94.3% | growth [13]: 105% | growth [14]: 99.7% | growth [15]: 104% | growth [16]: 99.7% | growth [17]: 102% | growth [18]: 96.4% | growth [19]: 103% | growth [20]: 97.7%

COc1ccc2[nH]cc(-c3noc(C(=O)c4cn(C)c5ccc(F)cc45)n3)c2c1
growth [1]: 90.2% | growth [2]: 83.5% | growth [3]: 96.1% | growth [4]: 100% | growth [5]: 95.6% | growth [6]: 84.9% | growth [7]: 92.8% | growth [8]: 105% | growth [9]: 103% | growth [10]: 96% | growth [11]: 103% | growth [12]: 101% | growth [13]: 95.5% | growth [14]: 90.1% | growth [15]: 116% | growth [16]: 95.3% | growth [17]: 98.8% | growth [18]: 95.8% | growth [19]: 97.5% | growth [20]: 98.6%

c1ccc(-c2c(-c3ccccc3)[n+](Cc3ccc4ccccc4c3)c(-c3ccc(-c4nc5ccccc5s4)cc3)n2Cc2ccc3ccccc3c2)cc1
growth [1]: -82.1% (active) | growth [2]: -79.2% (active) | growth [3]: -92.1% (active) | growth [4]: -90% (active) | growth [5]: -67.3% (active) | growth [6]: -85.4% (active) | growth [7]: -81.3% (active) | growth [8]: -77.1% (active) | growth [9]: -75.4% (active) | growth [10]: -86.1% (active) | growth [11]: -95.4% (active) | growth [12]: -25.2% (active) | growth [13]: -78% (active) | growth [14]: -84.3% (active) | growth [15]: -95.6% (active) | growth [16]: -76.9% (active) | growth [17]: -99.6% (active) | growth [18]: -88.9% (active) | growth [19]: -87.5% (active) | growth [20]: -80.4% (active)

C=C(C)[C@@H]1CC[C@]2(C(=O)OC)CC[C@]3(C)[C@H](CC[C@@H]4[C@@]5(C)C/C(=C/c6ccc(OC)cc6)C(=O)C(C)(C)[C@@H]5CC[C@]43C)[C@@H]12
growth [1]: 84.8% | growth [2]: 97.2% | growth [3]: 106% | growth [4]: 99.9% | growth [5]: 101% | growth [6]: 77.9% | growth [7]: 78.8% | growth [8]: 89.5% | growth [9]: 92.2% | growth [10]: 94.4% | growth [11]: 91.1% | growth [12]: 3.32% (active) | growth [13]: 99.7% | growth [14]: 108% | growth [15]: 66.9% | growth [16]: 90.7% | growth [17]: 99.9% | growth [18]: 90.3% | growth [19]: 104% | growth [20]: 91%
